From PubChem
Sampled rows, rich in hits. Any-hit rate of the full collection: about 12%.
VP16 counter: VP16 counterscreen qHTS for inhibitors of ROR gamma transcriptional activity. Drosophila S2 Gal4-VP16 UAS-luciferase, luminescence, 20 h. Potency, µM (top dose mostly 53.6 µM), inactives show at the highest dose activity, negative = inhibition, actives largely listed as inhibitors. 310,000 compounds, 3.5% hits;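 note: Gal4-VP16 expression switched on by copper sulfate through the metallothionein promoter; nearly all actives have a fitted effect of over 50% in size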
ALDH1A1 inh: qHTS Assay for Inhibitors of Aldehyde Dehydrogenase 1 (ALDH1A1) | Aldehyde dehydrogenase 1A1 (Homo sapiens), P00352 | Purified ALDH1A1, NADH fluorescence, propionaldehyde substrate | Potency, µM (doses to about 75.3 µM), for inactives: at the highest dose activity, negative = inhibition, hits mostly inhibitors | 220,000 compounds, 7.3% hits | AID 1030, 2008; active = well fitted inhibition curve with a large enough effect, not every such curve was filed as active; inconclusive = small, poorly fitted or top-dose-only effect, or another doubt; inactive = no such curve, though single readings can be large or run the other way;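 note: plate controls were no enzyme wells and a reference inhibitor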
Target sequence (P00352 whole entry, looked up): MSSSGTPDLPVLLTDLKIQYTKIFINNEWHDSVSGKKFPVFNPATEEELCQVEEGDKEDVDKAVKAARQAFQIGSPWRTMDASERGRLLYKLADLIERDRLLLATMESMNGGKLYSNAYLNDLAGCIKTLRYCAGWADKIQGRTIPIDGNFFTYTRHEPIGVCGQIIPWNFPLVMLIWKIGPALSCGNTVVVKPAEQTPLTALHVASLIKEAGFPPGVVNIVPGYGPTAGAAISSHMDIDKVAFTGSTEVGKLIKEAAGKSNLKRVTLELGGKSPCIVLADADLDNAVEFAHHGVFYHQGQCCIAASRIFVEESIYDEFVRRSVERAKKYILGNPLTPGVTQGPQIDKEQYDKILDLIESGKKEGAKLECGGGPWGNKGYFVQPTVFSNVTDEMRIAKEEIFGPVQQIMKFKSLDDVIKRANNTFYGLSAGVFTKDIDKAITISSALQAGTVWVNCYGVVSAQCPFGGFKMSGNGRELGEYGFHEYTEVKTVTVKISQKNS
PLK1 PBD block: qHTS for Inhibitors of PLK1-PDB (polo-like kinase 1 - polo-box domain): Primary Screen; AID 720504, 2013; Plk1 PBD binding of FITC phosphopeptide, fluorescence polarization; Potency, µM, inactives show max response, negative = inhibition, usual class: inhibitors; 360,000 compounds, 2.8% hits; Serine/threonine-protein kinase PLK1 (Homo sapiens), P53350; note: series mostly up to about 57 µM; nearly all actives have a fitted effect of over 65% in size
Sfp PPTase inh: qHTS Assay for Inhibitors of Bacillus subtilis Sfp phosphopantetheinyl transferase (PPTase). 4'-phosphopantetheinyl transferase ffp (Bacillus subtilis), Q9F4F7. Biochemical Sfp PPTase activity, qHTS. Potency, µM, without a hit: largest response in the series, negative = inhibition, actives largely listed as inhibitors. 310,000 compounds, 3.5% hits;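 note: the enzyme is Sfp with the accession as filed and its product quenches rhodamine fluorescence; 0% = enzyme reaction without inhibitor and -100% = no enzyme wells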
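After 15 min at room temperature with compound, 15 nM Sfp received 5 uM rhodamine-CoA plus 12.5 uM BHQ-2-ybbR (50 mM Hepes pH 7.6, 10 mM MgCl2). Rate came from the fluorescence difference over 30 min, ex 525/em 598 nm.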
RORgamma inh: qHTS for inhibitors of ROR gamma transcriptional activity; AID 2551, 2010; Potency, µM (titrated, usually from 53.6 µM), inactives show top-dose activity change, negative = inhibition, actives largely listed as inhibitors; 310,000 compounds, 5.4% hits; Nuclear receptor ROR-gamma (Mus musculus), P51450; Drosophila S2 Gal4-RORgamma UAS-luciferase reporter, 20 h; note: nearly all actives have a fitted effect of over 60% in size
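Luciferase reporter read in Schneider cells carrying Gal4-RORγ (mouse) and UAS-Photinus luciferase; cells given compound 1 h before 700 uM copper sulfate induction, then incubated 20 h at ambient temperature.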
* = called active by the depositor; ? = inconclusive; · = no result given; [ ] = remark or other dose. Unless noted, calls come from the whole dose curve; as a rule, active = well fitted curve in the direction sought with a large enough effect; inconclusive = small, poorly fitted or top-dose-only effect, or another doubt; inactive = no such curve, though single readings can be large; an effect the other way counts as inactive or inconclusive. Unless noted, % is set by controls: 0 for no effect and ±100 for the full control effect; potency is the fitted concentration of half-maximal effect.

SMILES	VP16 counter	ALDH1A1 inh	PLK1 PBD block	Sfp PPTase inh	RORgamma inh
CCOC(=O)/C=C(\C)Sc1cc(=O)oc2ccccc12	23.9%	?	-26.1%	0.1%	2.2%
O=C(COc1ccccc1)N(Cc1ccco1)C1CCS(=O)(=O)C1 (configuration not stated)	4.5%	22.4µM*	-2.3%	-3.2%	0.4%
COc1ccc(C)cc1-n1nnnc1SCC(=O)N1CCC(C(=O)Nc2nccs2)CC1	?	7.94µM*	1.6%	3.5%	-27.2%
COc1ccc(NC(=S)N2CCN(C/C=C/c3ccccc3)CC2)cc1	?	-4.1%	-3.8%	9.2%	?
Cc1ccc(S(=O)(=O)NCC(c2cccnc2)N(C)C)cc1 (configuration not stated)	-4.0%	31.6µM*	-11.0%	-3.1%	-11.4%
COc1cc(NC(=S)N2CCN(c3ccccn3)CC2)c(OC)cc1Cl	?	?	23.8µM*	10.0%	19.4%
C[C@@H](CNC(N)=O)NC(N)=O	·	4.1%[13.5 µM]	·	·	·
S=C(NCC1CCCO1)c1ccc(Br)cc1 (configuration not stated)	-11.2%	·	11.9µM*	20µM*	?
CSc1ccccc1NC(=S)NC1CCCC1	7.08µM*	·	-6.5%	11.7%	6.31µM*
N#Cc1ccccc1NC(=O)COC(=O)CCc1ccccc1	-3.2%	·	-4.2%	7.5%	-2.2%
CCn1c(COc2cccc(C)c2)nc2ccccc21	?	-16.0%	-3.7%	-11.2%	10µM*
O=C(NNC(=S)NC(=O)c1cccs1)c1ccc(O)cc1	11.2µM*	·	-8.2%	12.8%	7.94µM*
CCOC(=O)N1CCN(C(=O)CSc2nnc(C3COc4ccccc4O3)o2)CC1 (configuration not stated)	9.3%	31.6µM*	-29.2%	9.9%	11.7%
O=c1oc2ccccc2cc1-c1nc(-c2cccs2)cs1	7.4%	-6.2%	11.2µM*	14.2%	-10.6%
S=C(NCC1CCCO1)Nc1cccc(Cl)c1 (configuration not stated)	20µM*	-4.3%	-5.2%	6.6%	15.8µM*
COCCNCC(=O)Nc1ccc(C)c(S(=O)(=O)N2CCCCC2)c1	0.4%	-3.3%	-16.5%	-7.6%	12.2%
O=C(Cn1sc2ccccc2c1=O)Nc1ccccc1	·	·	1.19µM*	·	·
COC(=O)C1=C(C)N(CCc2c[nH]c3ccc(OC)cc23)C(=O)C1	-4.0%	17.8µM*	-7.0%	-8.1%	-29.0%
Cc1cccc(C)c1NC(=O)C(c1ccncc1)N1CCN(CCN(C)C)CC1 (configuration not stated)	·	·	-4.8%	·	·
O=C(CCNc1cccc(F)c1)c1cc2ccccc2o1	2.1%	0.0251µM*	?	-0.6%	17.1%
C=C(C)COc1ccc(-c2n[nH]c(C)c2-c2ccc(OC)c(OC)c2)c(O)c1	7.08µM*	·	5.6%	23.9%	1.41µM*
Cn1c(=O)[nH]c(=O)c2c1nc(N/N=C/C(Br)=C/c1ccccc1)n2CCO	6.7%	·	?	56.2µM*	-41.5%
COc1cc(OC)c2c(OC)c(-c3ccc4c(c3)OCO4)c(=O)oc2c1	?	?	·	-17.5%	24.0%
CCOC(=O)C1=CC[C@@H](c2ccccc2)N(S(=O)(=O)c2ccc(C)cc2)[C@H]1C=C(C)C	·	·	-9.5%	·	·
CCCCN(Cc1ccco1)C(=O)Cn1ncc2c(=O)oc3ccc(C)cc3c21	-2.8%	20.6%	-4.2%	28.4%	1.41µM*
SMILES	VP16 counter	ALDH1A1 inh	PLK1 PBD block	Sfp PPTase inh	RORgamma inh
Cc1cnc(CNc2ncnc3ccc(-c4cccc(C#N)c4)cc23)cn1	-18.5%	-12.8%	·	3.7%	10.3%
Cc1ccc(/C=N/N2CCN(Cc3ccc(Cl)cc3)CC2)o1	8.4%	7.94µM*	-10.2%	25.1µM*	9.7%
COC(=O)C1=C(C)N(Cc2ccccc2)C(=NCc2cccc(C(F)(F)F)c2)N[C@H]1c1cccc(F)c1	?	·	-15.1%	56.2µM*	?
CN(C)C1CN(Cc2cn(Cc3cccc(C(F)(F)F)c3)nn2)S(=O)(=O)C1 (configuration not stated)	·	·	0.6%	·	·
O=C(CN1C(=O)NC2(CCCC2)C1=O)OCC(=O)c1cccc(Cl)c1	·	·	-4.8%	·	·
COc1ccc(/C=C/C(=O)OCC(=O)NC2CCCCCC2)cc1	·	·	-2.8%	·	·
Cc1c(NS(=O)(=O)c2cccs2)cccc1-c1nc2cccnc2s1	27.6%	·	-9.8%	4.1%	31.3%
CCCCCc1cc(=O)oc2c(C(CCN3CCCCC3)c3cc(OC)c(OC)c(OC)c3)c(OC)cc(OC)c12 (configuration not stated)	?	·	2.3%	79.4µM*	?
O=C1N/C(=N\N=C\c2cccnc2)SC1Cc1ccc(SC(F)F)cc1 (configuration not stated)	0.708µM*	-6.5%	-21.5%	-21.1%	0.501µM*
Cc1cc(C)nc(SCC(=O)Oc2ccc3oc(=O)cc(C)c3c2)n1	-1.0%	-2.1%	26.7µM*	5.5%	18.4%
CCn1c(SC(C)C(=O)O)nc2sc3c(c2c1=O)CCC3 (configuration not stated)	7.08µM*	-5.4%	?	9.6%	5.62µM*
CCCCCCCCC/C=C/CC1CC(=O)OC1=O (configuration not stated)	-4.1%	28.2µM*	·	·	-24.8%
O=c1cc(CSc2nnnn2-c2ccccc2)nc2scc(-c3ccccc3)n12	-3.5%	3.16µM*	?	-24.1%	31.6%
Cc1cccc(C(=O)Nc2ccn(C)n2)c1	·	·	2.0%	·	·
Cc1cccc(C(=O)NC(C)C(c2cccs2)N2CCOCC2)c1 (configuration not stated)	9.8%	·	-4.7%	11.8%	15.0%
CC[C@H](C)[C@H](NC(=O)[C@H](CC(=O)O)NC(=O)[C@H](CC(C)C)NC(=O)[C@H](Cc1cnc[nH]1)NC(=O)[C@H](C)NC(=O)[C@H](Cc1ccccc1)NC(=O)[C@H](Cc1ccc(O)cc1)NC(=O)[C@@H](NC(=O)[C@H](C)NC(=O)[C@H](CCC(=O)O)NC(=O)[C@H](CCCCN)NC(=O)[C@H](CC(=O)O)NC(=O)[C@H](CCSC)NC(=O)[C@H](CC(C)C)NC(C)=O)C(C)C)C(=O)N[C@H](C(=O)N[C@@H](Cc1c[nH]c2ccccc12)C(=O)O)[C@@H](C)CC	-6.6%	·	·	1.5%	-4.3%
O=C(NC(=S)Nc1cccnc1)c1cccc(Cl)c1	·	·	2.8%	·	·
COc1cc(NC(=S)NCCO)c(OC)cc1Cl	2.4%	·	?	-18.2%	12.0%
CCc1ccccc1N1C(=O)CC(Sc2nccc(C)n2)C1=O (configuration not stated)	?	·	-0.4%	1.4%	?
CCOC(=O)Nc1sc2c(c1C#N)CCCC2	26.1%	?	-11.2%	0.6%	?
Clc1ccc2c(N/N=C/c3cccc(Br)c3)ccnc2c1	?	-3.1%	-8.2%	-8.0%	-117.0%
C=CCS/C(=N\n1cnc2ccccc2c1=O)N1CCCCC1	-33.0%	?	26.7µM*	13.3%	15.2%
O=C(NCc1ccc2c(c1)OCO2)O[C@@H]1C(=O)c2cc(Br)ccc2O[C@H]1c1ccc2c(c1)OCO2	-10.6%	-4.4%	·	-11.8%	?
CCN(CC)C(=O)Cn1c(=O)c2ccccc2n2c(=S)sc(-c3cccc(C)c3)c12	-17.7%	?	?	?	-15.1%
